Assay results reported in paper PMC7862700, “An all-to-all approach to the identification of sequence-specific readers for epigenetic DNA modifications on cytosine”.

Experiments:
Assay in all cases: DAPPL (digital affinity profiling via proximity ligation, sequencing); 10 mM Tris-HCl pH 7.5, 50 mM NaCl, 1 mM DTT, 4% glycerol, room temperature, 30 min; GST-TFs on glutathione beads, 16-mer random dsDNA library, 0.1% formaldehyde crosslink after washing; high values mean tight binding
FEV = biological target: T1, FEV (Homo sapiens, UniProt Q99581 1-238); settings: protein: recombinant; tags: N-terminal GST; dsDNA, one strand shown
T1 sequence: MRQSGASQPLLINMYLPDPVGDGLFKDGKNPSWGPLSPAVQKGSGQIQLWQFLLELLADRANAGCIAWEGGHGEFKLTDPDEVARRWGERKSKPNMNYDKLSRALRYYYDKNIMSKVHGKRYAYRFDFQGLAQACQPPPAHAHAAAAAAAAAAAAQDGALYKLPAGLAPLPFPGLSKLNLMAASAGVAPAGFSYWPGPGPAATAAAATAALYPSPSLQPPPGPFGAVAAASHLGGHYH
Method in brief: (§1)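 Binding signal is defined as a hexamer's read frequency for one factor over its frequency for the tag-only sample. To obtain reads, GST-fused human transcription factors were expressed in yeast, captured on glutathione beads, barcoded with DNA and pooled with that sample. Pools met 200 nmole of a 16-mer random double-stranded DNA library in Tris/NaCl/DTT/glycerol buffer for 30 min at room temperature before washing, 0.1% formaldehyde crosslinking, proximity ligation (BsaI/T4 ligase, 1 h, 37 °C), PCR and Illumina NextSeq500 sequencing.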

ETV5 = ETV5 (Homo sapiens, UniProt P41161 1-510); settings: protein: recombinant; tags: N-terminal GST; dsDNA, one strand shown
Method in brief: as §1

HSF1 = HSF1 (Homo sapiens, UniProt Q00613 1-529); settings: protein: recombinant; tags: N-terminal GST; chain copies: 3; dsDNA, one strand shown
Method in brief: as §1

SPIC = biological target: T2, SPIC (Homo sapiens, UniProt Q8N5J4 1-248); settings: protein: recombinant; tags: N-terminal GST; dsDNA, one strand shown
T2 sequence: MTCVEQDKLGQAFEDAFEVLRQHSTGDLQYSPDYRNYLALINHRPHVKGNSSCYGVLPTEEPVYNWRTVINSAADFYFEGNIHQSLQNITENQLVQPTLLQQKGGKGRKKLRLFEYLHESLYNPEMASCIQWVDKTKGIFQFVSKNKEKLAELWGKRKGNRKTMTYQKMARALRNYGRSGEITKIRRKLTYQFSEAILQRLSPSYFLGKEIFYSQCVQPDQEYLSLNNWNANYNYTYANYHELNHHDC
Method in brief: as §1

ELF4 = ELF4 (Homo sapiens, UniProt Q99607 1-663); settings: protein: recombinant; tags: N-terminal GST; dsDNA, one strand shown
Method in brief: as §1

ELK4 = biological target: T3, ELK4 (Homo sapiens, UniProt P28324-2 1-405); settings: protein: recombinant; tags: N-terminal GST; dsDNA, one strand shown
T3 sequence: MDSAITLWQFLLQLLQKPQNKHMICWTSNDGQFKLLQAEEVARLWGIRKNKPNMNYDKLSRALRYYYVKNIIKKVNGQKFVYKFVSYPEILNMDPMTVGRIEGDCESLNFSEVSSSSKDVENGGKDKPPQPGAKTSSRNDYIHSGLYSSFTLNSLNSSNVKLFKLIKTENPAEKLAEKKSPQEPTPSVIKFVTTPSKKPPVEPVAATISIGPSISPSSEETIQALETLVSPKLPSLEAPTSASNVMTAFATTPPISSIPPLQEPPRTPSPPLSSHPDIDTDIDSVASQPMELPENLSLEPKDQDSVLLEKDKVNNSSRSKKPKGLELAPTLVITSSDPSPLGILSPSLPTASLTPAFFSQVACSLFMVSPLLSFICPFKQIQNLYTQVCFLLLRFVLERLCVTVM
Method in brief: as §1

ETV2 = biological target: T4, ETV2 (Homo sapiens, UniProt O00321 1-342); settings: protein: recombinant; tags: N-terminal GST; dsDNA, one strand shown
T4 sequence: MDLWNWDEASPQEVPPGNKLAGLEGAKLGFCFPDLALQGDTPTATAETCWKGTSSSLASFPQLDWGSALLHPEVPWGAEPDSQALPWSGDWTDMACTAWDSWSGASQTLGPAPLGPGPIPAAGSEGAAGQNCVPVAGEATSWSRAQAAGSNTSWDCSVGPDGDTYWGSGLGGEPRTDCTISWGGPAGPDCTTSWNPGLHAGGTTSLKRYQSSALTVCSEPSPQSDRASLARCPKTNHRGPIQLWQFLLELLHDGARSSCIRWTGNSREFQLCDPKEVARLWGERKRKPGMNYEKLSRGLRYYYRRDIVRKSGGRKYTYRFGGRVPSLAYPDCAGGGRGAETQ
Method in brief: as §1

ELF3 = biological target: T5, ELF3 (Homo sapiens, UniProt P78545 1-371); settings: protein: recombinant; tags: N-terminal GST; dsDNA, one strand shown
T5 sequence: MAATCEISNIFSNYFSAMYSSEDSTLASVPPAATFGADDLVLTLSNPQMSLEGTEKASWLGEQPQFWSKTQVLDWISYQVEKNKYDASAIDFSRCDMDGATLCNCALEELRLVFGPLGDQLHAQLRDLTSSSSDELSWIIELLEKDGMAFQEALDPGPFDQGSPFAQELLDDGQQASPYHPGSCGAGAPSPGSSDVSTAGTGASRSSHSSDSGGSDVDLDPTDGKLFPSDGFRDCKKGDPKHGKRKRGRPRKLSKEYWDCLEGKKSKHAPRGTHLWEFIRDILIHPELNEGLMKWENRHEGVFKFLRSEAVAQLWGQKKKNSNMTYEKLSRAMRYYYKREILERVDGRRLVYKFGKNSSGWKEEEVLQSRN
Method in brief: as §1

CRX = CRX (Homo sapiens, UniProt O43186 1-299); settings: protein: recombinant; tags: N-terminal GST; dsDNA, one strand shown
Method in brief: as §1

ETV1 = ETV1 (Homo sapiens, UniProt P50549 1-477); settings: protein: recombinant; tags: N-terminal GST; dsDNA, one strand shown
Method in brief: as §1

ERF = biological target: T6, ERF (Homo sapiens, UniProt P50548 1-548); settings: protein: recombinant; tags: N-terminal GST; dsDNA, one strand shown
T6 sequence: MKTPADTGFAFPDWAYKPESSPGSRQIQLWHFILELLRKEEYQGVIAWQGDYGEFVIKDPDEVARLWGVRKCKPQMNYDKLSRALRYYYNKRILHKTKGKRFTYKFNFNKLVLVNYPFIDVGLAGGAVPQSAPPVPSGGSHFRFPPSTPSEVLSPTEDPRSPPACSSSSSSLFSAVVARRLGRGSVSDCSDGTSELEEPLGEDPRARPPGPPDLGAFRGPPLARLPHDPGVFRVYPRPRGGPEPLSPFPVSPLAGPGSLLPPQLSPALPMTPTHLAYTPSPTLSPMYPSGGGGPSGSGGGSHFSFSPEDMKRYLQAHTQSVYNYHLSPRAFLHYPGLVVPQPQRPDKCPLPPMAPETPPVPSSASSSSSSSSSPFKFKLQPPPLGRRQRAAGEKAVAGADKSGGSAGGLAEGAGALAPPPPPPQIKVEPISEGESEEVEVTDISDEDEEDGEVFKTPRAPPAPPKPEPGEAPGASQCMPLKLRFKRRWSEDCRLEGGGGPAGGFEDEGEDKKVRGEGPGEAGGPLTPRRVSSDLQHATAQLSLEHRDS
Method in brief: as §1

ETV3L = biological target: T7, ETV3L (Homo sapiens, UniProt Q6ZN32 1-361); settings: protein: recombinant; tags: N-terminal GST; dsDNA, one strand shown
T7 sequence: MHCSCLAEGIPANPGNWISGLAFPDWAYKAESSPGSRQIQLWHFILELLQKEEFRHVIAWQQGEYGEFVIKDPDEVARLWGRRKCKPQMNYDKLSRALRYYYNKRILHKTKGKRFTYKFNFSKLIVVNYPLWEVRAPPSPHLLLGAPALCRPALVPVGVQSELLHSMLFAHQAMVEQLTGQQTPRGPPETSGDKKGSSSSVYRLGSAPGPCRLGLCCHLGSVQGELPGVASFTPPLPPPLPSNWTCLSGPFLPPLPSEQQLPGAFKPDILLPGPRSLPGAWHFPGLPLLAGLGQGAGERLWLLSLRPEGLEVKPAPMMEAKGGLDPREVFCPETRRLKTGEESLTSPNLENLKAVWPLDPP
Method in brief: as §1

ETS2 = biological target: T8, ETS2 (Homo sapiens, UniProt P15036 1-469); settings: protein: recombinant; tags: N-terminal GST; dsDNA, one strand shown
T8 sequence: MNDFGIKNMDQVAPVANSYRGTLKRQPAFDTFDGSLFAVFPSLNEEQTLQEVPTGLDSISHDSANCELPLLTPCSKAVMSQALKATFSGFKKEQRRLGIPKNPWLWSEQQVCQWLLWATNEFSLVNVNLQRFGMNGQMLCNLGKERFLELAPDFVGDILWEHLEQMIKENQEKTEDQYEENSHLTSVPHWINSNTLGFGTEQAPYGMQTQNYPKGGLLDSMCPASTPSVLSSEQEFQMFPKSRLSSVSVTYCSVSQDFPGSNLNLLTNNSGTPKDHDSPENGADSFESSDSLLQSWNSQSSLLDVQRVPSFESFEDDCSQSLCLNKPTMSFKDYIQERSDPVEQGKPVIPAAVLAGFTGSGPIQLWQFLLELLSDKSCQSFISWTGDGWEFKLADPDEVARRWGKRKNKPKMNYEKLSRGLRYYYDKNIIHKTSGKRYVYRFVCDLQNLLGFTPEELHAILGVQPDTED
Method in brief: as §1

SPDEF = biological target: T9, SPDEF (Homo sapiens, UniProt O95238 1-335); settings: protein: recombinant; tags: N-terminal GST; dsDNA, one strand shown
T9 sequence: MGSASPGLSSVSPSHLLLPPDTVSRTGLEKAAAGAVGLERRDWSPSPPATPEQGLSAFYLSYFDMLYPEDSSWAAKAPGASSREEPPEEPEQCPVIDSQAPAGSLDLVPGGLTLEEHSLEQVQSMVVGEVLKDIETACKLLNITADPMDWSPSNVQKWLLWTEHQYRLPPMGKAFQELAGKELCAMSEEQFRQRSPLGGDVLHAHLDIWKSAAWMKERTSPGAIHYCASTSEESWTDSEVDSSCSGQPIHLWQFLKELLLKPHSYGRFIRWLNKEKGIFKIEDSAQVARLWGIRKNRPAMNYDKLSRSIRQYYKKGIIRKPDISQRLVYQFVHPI
Method in brief: as §1

ETV7 = biological target: T10, ETV7 (Homo sapiens, UniProt Q9Y603 1-341); settings: protein: recombinant; tags: N-terminal GST; dsDNA, one strand shown
T10 sequence: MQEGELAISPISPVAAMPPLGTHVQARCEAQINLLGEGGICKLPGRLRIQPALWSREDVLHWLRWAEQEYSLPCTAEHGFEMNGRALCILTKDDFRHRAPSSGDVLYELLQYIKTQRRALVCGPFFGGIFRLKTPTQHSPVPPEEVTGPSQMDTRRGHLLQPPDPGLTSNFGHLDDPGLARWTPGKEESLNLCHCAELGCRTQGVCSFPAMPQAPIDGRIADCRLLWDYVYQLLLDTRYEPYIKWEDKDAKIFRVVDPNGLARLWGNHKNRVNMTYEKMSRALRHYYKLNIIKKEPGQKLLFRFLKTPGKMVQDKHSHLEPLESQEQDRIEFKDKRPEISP
Method in brief: as §1

ELF5 = biological target: T11, ELF5 (Homo sapiens, UniProt Q9UKW6-2 1-255); settings: protein: recombinant; tags: N-terminal GST; dsDNA, one strand shown
T11 sequence: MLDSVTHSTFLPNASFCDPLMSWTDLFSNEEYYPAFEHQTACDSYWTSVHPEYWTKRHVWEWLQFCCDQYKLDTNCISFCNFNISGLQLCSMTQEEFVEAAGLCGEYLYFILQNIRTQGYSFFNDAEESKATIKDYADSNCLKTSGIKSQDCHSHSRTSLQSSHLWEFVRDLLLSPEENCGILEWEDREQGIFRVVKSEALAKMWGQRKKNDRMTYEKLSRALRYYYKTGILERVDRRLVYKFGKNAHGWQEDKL
Method in brief: as §1

ETV3 = biological target: T12, ETV3 (Homo sapiens, UniProt P41162-2 1-143); settings: protein: recombinant; tags: N-terminal GST; dsDNA, one strand shown
T12 sequence: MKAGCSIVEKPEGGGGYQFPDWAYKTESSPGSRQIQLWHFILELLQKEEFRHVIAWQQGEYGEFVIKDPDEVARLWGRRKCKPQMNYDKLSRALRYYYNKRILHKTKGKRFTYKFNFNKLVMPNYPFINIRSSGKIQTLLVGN
Method in brief: as §1

ETV6 = ETV6 (Homo sapiens, UniProt P41212 1-452); settings: protein: recombinant; tags: N-terminal GST; dsDNA, one strand shown
Method in brief: as §1

Chain of ELF4 (Q99607 whole entry): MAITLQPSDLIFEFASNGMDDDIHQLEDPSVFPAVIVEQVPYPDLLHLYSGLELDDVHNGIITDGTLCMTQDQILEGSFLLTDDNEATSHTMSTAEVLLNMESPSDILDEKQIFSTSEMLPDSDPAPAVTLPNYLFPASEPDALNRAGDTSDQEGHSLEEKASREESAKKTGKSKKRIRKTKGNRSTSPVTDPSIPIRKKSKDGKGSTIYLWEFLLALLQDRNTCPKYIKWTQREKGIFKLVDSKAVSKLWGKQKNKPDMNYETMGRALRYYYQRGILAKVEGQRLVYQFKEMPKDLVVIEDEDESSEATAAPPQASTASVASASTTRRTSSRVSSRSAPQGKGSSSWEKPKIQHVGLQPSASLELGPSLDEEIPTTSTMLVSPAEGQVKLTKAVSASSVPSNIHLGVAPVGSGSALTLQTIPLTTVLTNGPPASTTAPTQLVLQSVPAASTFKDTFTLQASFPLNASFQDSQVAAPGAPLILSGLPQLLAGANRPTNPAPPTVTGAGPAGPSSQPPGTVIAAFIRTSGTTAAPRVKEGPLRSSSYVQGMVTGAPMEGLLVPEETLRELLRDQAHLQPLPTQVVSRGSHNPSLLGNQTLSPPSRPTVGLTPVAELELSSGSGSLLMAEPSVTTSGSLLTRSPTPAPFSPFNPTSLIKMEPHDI
Chain of ETV1 (P50549 whole entry): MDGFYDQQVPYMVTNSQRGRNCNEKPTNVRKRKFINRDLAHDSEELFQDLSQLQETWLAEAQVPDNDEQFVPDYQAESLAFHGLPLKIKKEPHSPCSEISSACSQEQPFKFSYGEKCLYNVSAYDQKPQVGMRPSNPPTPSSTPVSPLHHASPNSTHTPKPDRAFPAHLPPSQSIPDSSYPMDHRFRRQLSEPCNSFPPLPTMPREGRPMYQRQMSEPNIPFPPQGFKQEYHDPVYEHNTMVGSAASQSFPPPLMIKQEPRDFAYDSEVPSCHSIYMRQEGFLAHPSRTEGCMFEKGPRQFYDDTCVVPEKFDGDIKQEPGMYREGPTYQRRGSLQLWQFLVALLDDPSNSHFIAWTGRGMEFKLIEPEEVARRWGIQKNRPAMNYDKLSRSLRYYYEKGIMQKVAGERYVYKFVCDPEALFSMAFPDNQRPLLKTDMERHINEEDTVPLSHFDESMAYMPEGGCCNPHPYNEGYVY
Chain of ETV5 (P41161 whole entry): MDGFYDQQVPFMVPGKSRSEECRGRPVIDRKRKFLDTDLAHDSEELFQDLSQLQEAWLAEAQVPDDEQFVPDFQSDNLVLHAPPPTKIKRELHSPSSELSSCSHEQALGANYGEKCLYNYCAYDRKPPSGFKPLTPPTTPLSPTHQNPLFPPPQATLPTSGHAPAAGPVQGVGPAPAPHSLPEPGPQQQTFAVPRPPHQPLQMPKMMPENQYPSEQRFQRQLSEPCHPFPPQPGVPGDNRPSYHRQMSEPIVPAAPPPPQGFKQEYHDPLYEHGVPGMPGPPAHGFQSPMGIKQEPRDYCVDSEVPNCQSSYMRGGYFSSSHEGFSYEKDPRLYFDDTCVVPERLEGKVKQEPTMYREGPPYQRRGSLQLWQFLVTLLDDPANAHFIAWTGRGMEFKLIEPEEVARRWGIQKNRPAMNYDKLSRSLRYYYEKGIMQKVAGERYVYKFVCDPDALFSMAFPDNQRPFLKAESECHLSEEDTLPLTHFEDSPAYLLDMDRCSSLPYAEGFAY
Chain of HSF1 (Q00613 whole entry): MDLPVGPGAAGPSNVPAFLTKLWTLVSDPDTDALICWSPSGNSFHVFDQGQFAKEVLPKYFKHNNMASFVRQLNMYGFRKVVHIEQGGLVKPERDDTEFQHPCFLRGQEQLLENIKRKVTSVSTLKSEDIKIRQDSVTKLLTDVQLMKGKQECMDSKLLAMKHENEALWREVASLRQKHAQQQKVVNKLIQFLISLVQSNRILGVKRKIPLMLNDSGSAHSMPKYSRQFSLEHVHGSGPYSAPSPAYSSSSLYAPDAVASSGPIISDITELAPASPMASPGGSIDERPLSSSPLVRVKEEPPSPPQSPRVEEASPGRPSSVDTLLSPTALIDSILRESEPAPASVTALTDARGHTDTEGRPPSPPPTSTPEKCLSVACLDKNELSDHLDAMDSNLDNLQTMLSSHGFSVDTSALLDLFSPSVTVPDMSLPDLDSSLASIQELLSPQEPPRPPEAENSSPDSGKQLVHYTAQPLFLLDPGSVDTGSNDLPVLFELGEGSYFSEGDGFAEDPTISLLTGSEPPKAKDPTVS
Chain of ETV6 (P41212 whole entry): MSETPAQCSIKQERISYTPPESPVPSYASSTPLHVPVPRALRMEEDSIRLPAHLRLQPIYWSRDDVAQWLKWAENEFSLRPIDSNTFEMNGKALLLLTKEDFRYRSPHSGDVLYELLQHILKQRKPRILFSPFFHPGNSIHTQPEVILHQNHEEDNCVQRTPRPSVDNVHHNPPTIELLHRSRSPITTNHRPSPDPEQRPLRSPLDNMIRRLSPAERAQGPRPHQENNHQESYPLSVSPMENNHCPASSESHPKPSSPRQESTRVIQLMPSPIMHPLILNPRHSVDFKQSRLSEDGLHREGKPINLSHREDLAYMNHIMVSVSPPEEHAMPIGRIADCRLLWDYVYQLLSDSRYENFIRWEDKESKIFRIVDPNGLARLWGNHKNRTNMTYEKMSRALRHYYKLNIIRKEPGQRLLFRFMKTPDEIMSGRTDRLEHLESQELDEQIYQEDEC
Chain of CRX (O43186 whole entry): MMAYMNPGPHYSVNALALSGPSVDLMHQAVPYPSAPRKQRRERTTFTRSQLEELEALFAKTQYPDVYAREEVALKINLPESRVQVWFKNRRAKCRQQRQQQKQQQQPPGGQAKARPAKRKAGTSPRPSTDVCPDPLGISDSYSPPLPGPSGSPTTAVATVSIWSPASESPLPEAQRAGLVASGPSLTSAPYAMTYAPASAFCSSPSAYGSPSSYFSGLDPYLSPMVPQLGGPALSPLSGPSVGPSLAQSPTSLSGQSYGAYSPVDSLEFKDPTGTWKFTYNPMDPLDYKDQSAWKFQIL

AAAAAT
binding signal (FEV): 1.27 fold enrichment (6-mer frequency, TF over GST control) | binding signal (ETV5): 1.3 fold enrichment (6-mer frequency, TF over GST control) | binding signal (HSF1): 1.5 fold enrichment (6-mer frequency, TF over GST control) | binding signal (SPIC): 1.25 fold enrichment (6-mer frequency, TF over GST control) | binding signal (ELF4): 1.38 fold enrichment (6-mer frequency, TF over GST control) | binding signal (ELK4): 1.31 fold enrichment (6-mer frequency, TF over GST control) | binding signal (ETV2): 1.49 fold enrichment (6-mer frequency, TF over GST control) | binding signal (ELF3): 1.25 fold enrichment (6-mer frequency, TF over GST control) | binding signal (CRX): 1.4 fold enrichment (6-mer frequency, TF over GST control) | binding signal (ETV1): 1.26 fold enrichment (6-mer frequency, TF over GST control) | binding signal (ERF): 1.35 fold enrichment (6-mer frequency, TF over GST control) | binding signal (ETV3L): 1.34 fold enrichment (6-mer frequency, TF over GST control) | binding signal (ETS2): 1.3 fold enrichment (6-mer frequency, TF over GST control) | binding signal (SPDEF): 1.21 fold enrichment (6-mer frequency, TF over GST control) | binding signal (ETV7): 1.34 fold enrichment (6-mer frequency, TF over GST control) | binding signal (ELF5): 1.3 fold enrichment (6-mer frequency, TF over GST control) | binding signal (ETV3): 1.29 fold enrichment (6-mer frequency, TF over GST control) | binding signal (ETV6): 1.35 fold enrichment (6-mer frequency, TF over GST control)
